Sampled rows, rich in hits. Any-hit rate of the full collection: about 8.9%.
12-hLO inh: blocks human 12-lipoxygenase activity | P18054 | purified 12-hLO, xylenol orange hydroperoxide absorbance | Potency, µM (titrated, usually from 57.1 µM), inactives show at the top dose activity change, negative = inhibition, most hits filed as inhibitors | actives 0.12% (n = 150,000); further: potency means the concentration at half of the fitted maximal effect; nearly all actives have a fitted effect of over 55% in size
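Hydroperoxide output read as Fe(III)-xylenol orange absorbance, 573-to-405 nm ratio, after 30 min reaction with 40 uM arachidonic acid. Enzyme: 150 nM purified human 12hLO, 15 min compound preincubation; 25 mM Hepes pH 7.0, room temperature.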
ALDH1A1 block: inhibitors of human aldehyde dehydrogenase 1A1. Purified ALDH1A1, NADH fluorescence, propionaldehyde substrate. AID 1030. actives 7.3% (n = 220,000). P00352. Potency, µM (highest dose often 75.3 µM), without a hit: top-dose activity, negative = inhibition, hits mostly inhibitors; active means well fitted inhibition curve with a large enough effect, not every such curve was filed as active; inconclusive means small, poorly fitted or top-dose-only effect, or another doubt; inactive means no such curve, though single readings can be large or run the other way;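 further: potency means the concentration at half of the fitted maximal effect; plate controls were no enzyme wells and a reference inhibitor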
NPSR antag: blocks cAMP signaling of the human neuropeptide S receptor; CHO-NPSR cells, cAMP TR-FRET, antagonist mode; actives 1% (n = 220,000); AID 1461; Potency, µM (series often up to 38.3 µM), inactives show at the top dose activity change, negative = inhibition, usual class: inhibitors; Q6W5P4; further: potency means the concentration at half of the fitted maximal effect; nearly all actives have a fitted effect of over 50% in size
Target sequence (Q6W5P4 whole entry, looked up): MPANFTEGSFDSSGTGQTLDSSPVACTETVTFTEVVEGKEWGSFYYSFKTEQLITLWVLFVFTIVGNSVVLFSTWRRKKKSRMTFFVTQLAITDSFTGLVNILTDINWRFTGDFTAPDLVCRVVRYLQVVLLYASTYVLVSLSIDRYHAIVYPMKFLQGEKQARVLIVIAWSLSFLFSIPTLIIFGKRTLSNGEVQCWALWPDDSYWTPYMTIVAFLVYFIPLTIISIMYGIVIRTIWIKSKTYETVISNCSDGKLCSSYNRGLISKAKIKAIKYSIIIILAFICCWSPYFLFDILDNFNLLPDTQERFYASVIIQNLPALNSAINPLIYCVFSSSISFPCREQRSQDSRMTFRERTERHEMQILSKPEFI
IMPase cell inh: IMPase inhibition in cells | P97697 | CHO-M1 cells, IP1 accumulation, HTRF TR-FRET ratio | inhibition (IP1 accumulation), % at 46.1 µM | 120,000 tested, under 10 active | AID 901; active means well fitted curve in the direction sought with a large enough effect in the signal ratio, not every such curve was filed as active; inconclusive means small, poorly fitted or top-dose-only effect, or a change in a side signal; inactive means no such curve, though single readings can be large or run the other way; the % refers to the signal ratio;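 further: cells stimulated with carbachol in lithium chloride buffer; plate controls were DMSO basal wells for no effect and reference inhibitor wells for full effect; higher means more IMPase inhibition seen as more IP1 and lower FRET ratio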
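CHO-M1 cells (CHO stably expressing M1 receptor), compound up to 46 uM final, stimulated with carbachol (50 uM as added) in buffer with 50mM LiCl, pH 7.4, 30 min at 37C. Cytosolic IP1 read by TR-FRET; AC50 from Hill fits.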
IMPase Li inh: cell-permeable IMPase inhibitors with lithium potentiation; AID 1457; Potency, µM (doses to about 59.4 µM), without a hit: at the highest dose activity, negative = IMPase inhibition, hits mostly inhibitors; CHO-M1 cells, IP1 TR-FRET (IP-One), carbachol + lithium; actives 0.35% (n = 210,000);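 further: IP1 builds up when IMPase is blocked and the TR-FRET signal falls; potency means the concentration at half of the fitted maximal effect; plate controls were basal vehicle for no effect and high inhibitor control for full effect; nearly all actives have a fitted effect of over 50% in size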
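CHO cells stably expressing M1 receptor (2000/well, cultured 16–30 h) treated 30 min at 37C with compound plus low lithium. Cytosolic IP1 by TR-FRET (665/620 ratio and 620 channel) after 10 min lysis; AC50 by Hill fit.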
HPGD inh: HPGD (human) dehydrogenase inhibition. actives 4.3% (n = 150,000). purified HPGD, NADH fluorescence kinetic, PGE2 substrate. Potency, µM, without a hit: top-dose activity change, negative = inhibition, most hits filed as inhibitors; active means well fitted inhibition curve with a large enough effect, not every such curve was filed as active; inconclusive means small, poorly fitted or top-dose-only effect, or another doubt; inactive means no such curve, though single readings can be large or run the other way; further: potency means the concentration at half of the fitted maximal effect
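NADH formation kinetics: reaction with 30 uM PGE2 and 1 mM NAD+ (final), 20 nM enzyme, Tris-HCl pH 8 with Tween 20, after 15 min compound preincubation at room temperature. Fluorescence change, last versus first of five reads.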
* hit, by the source's call; u = inconclusive; x = no result given; [ ] = remark or other dose. Unless noted, the call rests on the fitted dose curve; in most records, active means well fitted curve in the direction sought with a large enough effect; inconclusive means small, poorly fitted or top-dose-only effect, or another doubt; inactive means no such curve, though single readings can be large; an effect the other way counts as inactive or inconclusive. Unless noted, on the % scale 0 is the no-effect control and ±100 the full control effect.

SMILES	12-hLO inh	ALDH1A1 block	NPSR antag	IMPase cell inh	IMPase Li inh	HPGD inh
C=CCN(CC=C)S(=O)(=O)c1ccc(NC(=S)NC(=O)c2ccco2)cc1	-25%	22µM*	-21%[46.1 µM]	22	32%[38.3 µM]	-14%
O=C(Cc1ccccc1Cl)Nc1nc2ccccc2[nH]1	x	25µM*	18%	x	x	x
O=[N+]([O-])c1ccc(N2CCC(=NOCc3ccc(Cl)cc3)CC2)cc1	-23%	13µM*	-20%[46.1 µM]	16	8%[38.3 µM]	-16%
CC12CCC(=O)N1C(C(=O)OCC(=O)Nc1cc(S(=O)(=O)N3CCCCC3)ccc1Cl)CS2 (centres undefined)	-6%	8%	27%	x	-6%	-8%
Cn1c(COc2ccc(Cl)cc2)nnc1SCc1ncc(-c2ccccc2)o1	-16%	20µM*	u	5	28%[38.3 µM]	-5%
Cc1ccc2c(c1)nnn2C1CCN(CC(=O)c2ccc(Cl)cc2)CC1	-20%	-8%	-9%[46.1 µM]	u	2%[38.3 µM]	-7%
CC1CC(C)(C)NC(=O)O1 (centres undefined)	-1%	-8%	8%[46.1 µM]	-12	4%[38.3 µM]	-2%
O=C1CCCN1CCCNCC(=O)N1c2ccccc2Sc2ccccc21	-6%	35µM*	1%[46.1 µM]	22	66%[38.3 µM]	1%
C=C(C)C(=O)Nc1nnc(-c2ccccc2C)s1	x	7.9µM*	-2%	x	22%	x
CN(C)S(=O)(=O)c1ccc(-c2csc(-c3cccnc3)n2)cc1	x	-4%	43%	x	x	x
COc1ccc2c(c1)CCC1C2=NN(/C(C)=C\C(C)=O)C1c1ccc(F)cc1 (centres undefined)	x	2%	-23%	x	-1%	x
O=C(/C=C/c1cccc(Cl)c1)c1nc2ccccc2[nH]1	1%	2.2µM*	-23%[46.1 µM]	9	17%[38.3 µM]	u
N#CC(C#N)=C1C=C2C=C(N3CCCCC3)CCC2CC1 (centres undefined)	0%	-10%	-32%	x	31%	-13%
NC(=O)Cc1cn(-c2ncc(C(F)(F)F)cc2Cl)c2ccccc12	2%	6%	-2%[46.1 µM]	u	19%[38.3 µM]	-19%
[O-]/[N+](=C\c1ccc(F)cc1)c1ccccc1	-8%	20µM*	-2%[46.1 µM]	3	26%[38.3 µM]	-7%
COc1ccc(C(C)=O)cc1COC(=O)c1cnc(Cl)c(Cl)c1	x	1.4µM*	-31%	x	16%	x
CS(=O)(=O)N1CCN(c2ccc(NC(=S)NC(=O)c3cccs3)cc2)CC1	x	u	-22%	x	2%	x
NC(=O)CC(NC(=O)Cc1ccc(Br)cc1)c1ccc(NCc2cc(F)ccc2F)c([N+](=O)[O-])c1 (centres undefined)	x	x	-32%	x	x	x
CCOC(=O)c1oc2ccccc2c1NC(=O)COC	11%	-2%	-14%[46.1 µM]	1	16%[38.3 µM]	-20%
COc1ccc(-n2c(Cc3cccn3C)nnc2SCC(=O)Nc2cccc(F)c2)cc1	-7%	13µM*	-2%	0	3%	-16%
CCc1nnc(NS(=O)(=O)c2ccc(N/C=C\C(=O)c3ccc(C)cc3)cc2)s1	-24%	u	-21%[46.1 µM]	4	-5%[38.3 µM]	25µM*
[O-][N+]1=c2ccc(Nc3ccccc3)cc2=NC12CCCCC2	-24%	3.5µM*	10µM*	19	68%[38.3 µM]	-20%
O=C(C1=C[C@@H](c2ccc(C(F)(F)F)cc2)C[C@@H](OCc2ccc(CO)cc2)O1)N1CCN(Cc2ccc3c(c2)OCO3)CC1	x	13µM*	u	x	6%	x
C=CCOC(=O)C1=C[C@@H](c2ccc(Br)cc2)C[C@@H](OCc2ccc(CO)cc2)O1	x	18µM*	41%	x	-2%	x
N#CC1=C(N)N(c2ccc(F)cc2)C2=C(C1c1ccc(O)cc1)S(=O)(=O)CC2 (centres undefined)	x	11µM*	-35%	x	11%	x
COc1cccc(NS(=O)(=O)c2ccc3c(c2)C2C=CCC2C(c2ccc(C(=O)O)cc2)N3)c1 (centres undefined)	-21%	20µM*	-27%	x	0%	-28%
O=C(c1sc2cc(F)ccc2c1Cl)N1CCN(c2ccccc2)CC1	2%	u	-26%	x	5%	-21%
Clc1ccc(C2NCCc3sccc32)cc1 (centres undefined)	x	-10%	6%	x	8%	x

Screening results deposited in PubChem BioAssay by National Center for Advancing Translational Sciences (NCATS).
